Reference: paper PMC11006913
Changes are numbered by the printed parent chain.

target: T1, PAX4 (Homo sapiens, UniProt O43316 9-242, F177V); assay: PBM; 200 nM protein, PBS; conditions: dsDNA, one strand shown
T1 sequence: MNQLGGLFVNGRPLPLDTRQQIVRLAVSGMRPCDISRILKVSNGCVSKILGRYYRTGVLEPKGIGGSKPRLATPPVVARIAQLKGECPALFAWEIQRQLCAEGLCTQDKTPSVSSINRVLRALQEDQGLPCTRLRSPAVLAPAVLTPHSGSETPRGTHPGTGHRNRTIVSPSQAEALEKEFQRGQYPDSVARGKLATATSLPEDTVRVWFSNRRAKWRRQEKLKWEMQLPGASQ

Row | Sequence | binding signal
1 | CCCTGGTC | 9.22 upbm affinity estimate (log intensity, higher = more binding, comparable within an allelic series)
2 | GCACCACC | 9.29 upbm affinity estimate (log intensity, higher = more binding, comparable within an allelic series)
3 | TAATTTGA | 10.5 upbm affinity estimate (log intensity, higher = more binding, comparable within an allelic series)

target: HOXA4 (Homo sapiens, UniProt Q00056 201-287); assay: PBM; 200 nM protein, PBS; conditions: dsDNA, one strand shown
Sequence (Q00056 201-287): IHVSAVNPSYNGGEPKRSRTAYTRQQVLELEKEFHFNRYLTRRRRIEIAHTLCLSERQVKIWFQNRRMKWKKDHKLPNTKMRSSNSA

Row | Sequence | binding signal
4 | CCCCAGGC | 9.62 upbm affinity estimate (log intensity, higher = more binding, comparable within an allelic series)
5 | AGCCCGAG | 9.65 upbm affinity estimate (log intensity, higher = more binding, comparable within an allelic series)
6 | CCCTGGTC | 9.69 upbm affinity estimate (log intensity, higher = more binding, comparable within an allelic series)
7 | CCGGACGG | 9.9 upbm affinity estimate (log intensity, higher = more binding, comparable within an allelic series)
8 | GCACCACC | 9.72 upbm affinity estimate (log intensity, higher = more binding, comparable within an allelic series)
9 | CCCGACGC | 9.73 upbm affinity estimate (log intensity, higher = more binding, comparable within an allelic series)
10 | CAGGCTTC | 9.69 upbm affinity estimate (log intensity, higher = more binding, comparable within an allelic series)
11 | CCCCCTTC | 9.19 upbm affinity estimate (log intensity, higher = more binding, comparable within an allelic series)
12 | GCCCGGAC | 9.68 upbm affinity estimate (log intensity, higher = more binding, comparable within an allelic series)
13 | GCGGACCC | 9.79 upbm affinity estimate (log intensity, higher = more binding, comparable within an allelic series)
14 | GAGGTTGC | 9.69 upbm affinity estimate (log intensity, higher = more binding, comparable within an allelic series)
15 | CCCCCCAG | 9.42 upbm affinity estimate (log intensity, higher = more binding, comparable within an allelic series)
16 | CCGAAGGC | 9.96 upbm affinity estimate (log intensity, higher = more binding, comparable within an allelic series)
17 | TAATTTGA | 12.8 upbm affinity estimate (log intensity, higher = more binding, comparable within an allelic series)
18 | GCCAAGCC | 9.92 upbm affinity estimate (log intensity, higher = more binding, comparable within an allelic series)
19 | CCCTCTCG | 9.81 upbm affinity estimate (log intensity, higher = more binding, comparable within an allelic series)
20 | CCCCACGG | 9.82 upbm affinity estimate (log intensity, higher = more binding, comparable within an allelic series)

Row | Sequence | binding signal
21 | GATCCCCC | 9.93 upbm affinity estimate (log intensity, higher = more binding, comparable within an allelic series)
22 | ATGAATGA | 11.5 upbm affinity estimate (log intensity, higher = more binding, comparable within an allelic series)
23 | CAGCCTCC | 9.62 upbm affinity estimate (log intensity, higher = more binding, comparable within an allelic series)
24 | ACCTTCGC | 9.8 upbm affinity estimate (log intensity, higher = more binding, comparable within an allelic series)
25 | GCCCCGAC | 9.87 upbm affinity estimate (log intensity, higher = more binding, comparable within an allelic series)
26 | CAGGAAGG | 9.59 upbm affinity estimate (log intensity, higher = more binding, comparable within an allelic series)
27 | GCCGGCCC | 9.78 upbm affinity estimate (log intensity, higher = more binding, comparable within an allelic series)
28 | CCGGCAGG | 10 upbm affinity estimate (log intensity, higher = more binding, comparable within an allelic series)
29 | CGCGCGCG | 9.94 upbm affinity estimate (log intensity, higher = more binding, comparable within an allelic series)
30 | GCCTCCCA | 9.75 upbm affinity estimate (log intensity, higher = more binding, comparable within an allelic series)
31 | AGCCACGG | 9.87 upbm affinity estimate (log intensity, higher = more binding, comparable within an allelic series)
32 | GACCCTCC | 9.94 upbm affinity estimate (log intensity, higher = more binding, comparable within an allelic series)
33 | GGGGGAAC | 9.72 upbm affinity estimate (log intensity, higher = more binding, comparable within an allelic series)
34 | CCGAGAGG | 9.59 upbm affinity estimate (log intensity, higher = more binding, comparable within an allelic series)
35 | CCCGAAGG | 9.76 upbm affinity estimate (log intensity, higher = more binding, comparable within an allelic series)
36 | CCCGAGGG | 9.66 upbm affinity estimate (log intensity, higher = more binding, comparable within an allelic series)

target: HOXC10 (Homo sapiens, UniProt Q9NYD6 254-340, K271E); assay: PBM; 200 nM protein, PBS; conditions: dsDNA, one strand shown
Sequence (Q9NYD6 254-340 K271E): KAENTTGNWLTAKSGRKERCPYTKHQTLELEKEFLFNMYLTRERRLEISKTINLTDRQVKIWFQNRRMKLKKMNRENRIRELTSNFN

Row | Sequence | binding signal
37 | CAGGCTTC | 9.96 upbm affinity estimate (log intensity, higher = more binding, comparable within an allelic series)
38 | CCCCCTTC | 9.78 upbm affinity estimate (log intensity, higher = more binding, comparable within an allelic series)
39 | GAGGTTGC | 9.96 upbm affinity estimate (log intensity, higher = more binding, comparable within an allelic series)
40 | GCCAAGCC | 10 upbm affinity estimate (log intensity, higher = more binding, comparable within an allelic series)
41 | CCCTCTCG | 10.1 upbm affinity estimate (log intensity, higher = more binding, comparable within an allelic series)
42 | CCCCACGG | 10 upbm affinity estimate (log intensity, higher = more binding, comparable within an allelic series)
43 | GCCCCGAC | 10.1 upbm affinity estimate (log intensity, higher = more binding, comparable within an allelic series)
44 | CCGGCAGG | 9.98 upbm affinity estimate (log intensity, higher = more binding, comparable within an allelic series)
45 | CGCGCGCG | 10 upbm affinity estimate (log intensity, higher = more binding, comparable within an allelic series)
46 | CCCGAAGG | 9.97 upbm affinity estimate (log intensity, higher = more binding, comparable within an allelic series)

target: MSX2 (Homo sapiens, UniProt P35548 130-214); assay: PBM; 200 nM protein, PBS; conditions: dsDNA, one strand shown
Sequence (P35548 130-214): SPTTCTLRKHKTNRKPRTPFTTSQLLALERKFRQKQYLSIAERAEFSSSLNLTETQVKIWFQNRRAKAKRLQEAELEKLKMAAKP

Row | Sequence | binding signal
47 | GCCCGGAC | 9.46 upbm affinity estimate (log intensity, higher = more binding, comparable within an allelic series)
48 | CCCCCCAG | 9.49 upbm affinity estimate (log intensity, higher = more binding, comparable within an allelic series)
49 | TAATTTGA | 13.4 upbm affinity estimate (log intensity, higher = more binding, comparable within an allelic series)
50 | CGCGCGCG | 9.53 upbm affinity estimate (log intensity, higher = more binding, comparable within an allelic series)

target: ALX3 (Homo sapiens, UniProt O95076 139-225); assay: PBM; 200 nM protein, PBS; conditions: dsDNA, one strand shown
Sequence (O95076 139-225): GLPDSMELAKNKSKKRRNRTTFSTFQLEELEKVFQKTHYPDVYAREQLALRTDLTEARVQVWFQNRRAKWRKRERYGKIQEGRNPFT

Row | Sequence | binding signal
51 | CCGGACGG | 7.87 upbm affinity estimate (log intensity, higher = more binding, comparable within an allelic series)
52 | CCCCCTTC | 7.43 upbm affinity estimate (log intensity, higher = more binding, comparable within an allelic series)
53 | CAGCCTCC | 7.74 upbm affinity estimate (log intensity, higher = more binding, comparable within an allelic series)
54 | CCGGCAGG | 7.72 upbm affinity estimate (log intensity, higher = more binding, comparable within an allelic series)
55 | AGCCACGG | 7.83 upbm affinity estimate (log intensity, higher = more binding, comparable within an allelic series)

target: T2, PAX4 (Homo sapiens, UniProt O43316 9-242, F177Y); assay: PBM; 200 nM protein, PBS; conditions: dsDNA, one strand shown
T2 sequence: T1 sequence with V169Y

Row | Sequence | binding signal
56 | CCCTGGTC | 9.15 upbm affinity estimate (log intensity, higher = more binding, comparable within an allelic series)
57 | GCACCACC | 9.28 upbm affinity estimate (log intensity, higher = more binding, comparable within an allelic series)
58 | TAATTTGA | 10.9 upbm affinity estimate (log intensity, higher = more binding, comparable within an allelic series)

target: ALX3 (Homo sapiens, UniProt O95076 139-225, L168Q); assay: PBM; 200 nM protein, PBS; conditions: dsDNA, one strand shown
Sequence (O95076 139-225 L168Q): as the sequence (O95076 139-225) above, with L30Q counted along it

Row | Sequence | binding signal
59 | CCGGACGG | 7.82 upbm affinity estimate (log intensity, higher = more binding, comparable within an allelic series)
60 | CCCCCTTC | 7.31 upbm affinity estimate (log intensity, higher = more binding, comparable within an allelic series)
61 | CAGCCTCC | 7.64 upbm affinity estimate (log intensity, higher = more binding, comparable within an allelic series)
62 | CCGGCAGG | 7.79 upbm affinity estimate (log intensity, higher = more binding, comparable within an allelic series)
63 | AGCCACGG | 7.8 upbm affinity estimate (log intensity, higher = more binding, comparable within an allelic series)

target: HOXC9 (Homo sapiens, UniProt P31274 178-260, R222W); assay: PBM; 200 nM protein, PBS; conditions: dsDNA, one strand shown
Sequence (P31274 178-260 R222W): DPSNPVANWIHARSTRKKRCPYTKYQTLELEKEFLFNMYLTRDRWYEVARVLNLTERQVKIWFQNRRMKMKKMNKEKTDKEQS

Row | Sequence | binding signal
64 | AGCCCGAG | 9.78 upbm affinity estimate (log intensity, higher = more binding, comparable within an allelic series)
65 | CCGGACGG | 9.76 upbm affinity estimate (log intensity, higher = more binding, comparable within an allelic series)
66 | CCCGACGC | 9.75 upbm affinity estimate (log intensity, higher = more binding, comparable within an allelic series)
67 | CAGGCTTC | 9.74 upbm affinity estimate (log intensity, higher = more binding, comparable within an allelic series)
68 | GCCTCCCA | 9.65 upbm affinity estimate (log intensity, higher = more binding, comparable within an allelic series)
69 | AGCCACGG | 9.71 upbm affinity estimate (log intensity, higher = more binding, comparable within an allelic series)
70 | GACCCTCC | 9.65 upbm affinity estimate (log intensity, higher = more binding, comparable within an allelic series)
71 | CCGAGAGG | 9.58 upbm affinity estimate (log intensity, higher = more binding, comparable within an allelic series)
72 | CCCGAGGG | 9.61 upbm affinity estimate (log intensity, higher = more binding, comparable within an allelic series)

target: ALX3 (Homo sapiens, UniProt O95076 139-225, L168V); assay: PBM; 200 nM protein, PBS; conditions: dsDNA, one strand shown
Sequence (O95076 139-225 L168V): as the sequence (O95076 139-225) above, with L30V counted along it

Row | Sequence | binding signal
73 | CCGGACGG | 7.73 upbm affinity estimate (log intensity, higher = more binding, comparable within an allelic series)
